# What was measured:
# [1] = target: T1, GST-Nv-NF-kB (Ser allele) (Nematostella vectensis, UniProt A7UNT2 2-411); experiment: protein-binding microarray (PBM); PBM: ~300 nM protein, 6 mM HEPES pH 7.8, 80 mM KCl, 0.5 mM EDTA, 0.5 mM EGTA, 6% glycerol, 35 ng/ul poly-dIdC, 1% milk, 1 h, room temperature; Ap Aiptasia and Nv Nematostella (sea anemones) / Co Capsaspora / Aq Amphimedon (sponge) / Dm Drosophila / Hu human; RHD is the Rel homology domain; high values mean tight binding; conditions: dsDNA, one strand shown
# T1 sequence: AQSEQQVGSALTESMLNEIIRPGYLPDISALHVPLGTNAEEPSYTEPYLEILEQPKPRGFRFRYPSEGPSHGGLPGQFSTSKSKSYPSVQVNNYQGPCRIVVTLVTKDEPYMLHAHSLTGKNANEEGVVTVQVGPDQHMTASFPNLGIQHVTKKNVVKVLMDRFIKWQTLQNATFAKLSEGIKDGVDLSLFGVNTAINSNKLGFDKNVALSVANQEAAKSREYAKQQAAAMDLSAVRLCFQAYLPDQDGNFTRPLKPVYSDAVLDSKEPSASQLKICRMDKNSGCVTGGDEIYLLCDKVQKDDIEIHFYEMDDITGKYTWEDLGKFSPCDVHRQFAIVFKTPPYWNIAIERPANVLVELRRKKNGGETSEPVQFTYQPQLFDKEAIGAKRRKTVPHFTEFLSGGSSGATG
# [2] = target: GST-Hu-p50 (Homo sapiens, UniProt P19838 7-356); experiment: as above; conditions: dsDNA, one strand shown
# Chain of GST-Hu-p50 (P19838 7-356): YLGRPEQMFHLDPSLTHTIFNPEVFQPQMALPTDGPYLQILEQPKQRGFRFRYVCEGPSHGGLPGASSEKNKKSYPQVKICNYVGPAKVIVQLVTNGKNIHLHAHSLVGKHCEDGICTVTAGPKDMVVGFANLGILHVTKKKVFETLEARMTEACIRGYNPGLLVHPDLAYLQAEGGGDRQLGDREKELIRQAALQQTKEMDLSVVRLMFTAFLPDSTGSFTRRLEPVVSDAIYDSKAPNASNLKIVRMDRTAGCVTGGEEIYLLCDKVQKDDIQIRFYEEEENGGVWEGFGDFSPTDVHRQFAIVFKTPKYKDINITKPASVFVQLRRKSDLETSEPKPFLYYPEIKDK
Sequence,binding signal [1] [z-score],binding signal [2] [z-score]
CCGATTAACATCAACATGGGAAATGATGTTAATCGGGTCTTGATTCGCTTGACGCTGCTG,2.18,1.56
CCGATTAACATCACAAAACTCCCTGATGTTAATCGGGTCTTGATTCGCTTGACGCTGCTG,6.52,4.95
CCGATTAACATCAGGTTTTCCCATGATGTTAATCGGGTCTTGATTCGCTTGACGCTGCTG,5.41,3.27
CCGATTAACATCAGGGGACTATATGATGTTAATCGGGTCTTGATTCGCTTGACGCTGCTG,4.77,4.35
CCGATTAACATCAGGGGGTGATATGATGTTAATCGGGTCTTGATTCGCTTGACGCTGCTG,4.45,3.97
CCGATTAACATCACTAATTTCCCTGATGTTAATCGGGTCTTGATTCGCTTGACGCTGCTG,6.51,3.94
CCGATTAACATCATCAGGGAAAATGATGTTAATCGGGTCTTGATTCGCTTGACGCTGCTG,5.74,2.83
CCGATTAACATCAGGAATGTCCCTGATGTTAATCGGGTCTTGATTCGCTTGACGCTGCTG,3.65,3.77
CCGATTAACATCAGGAAACTACCTGATGTTAATCGGGTCTTGATTCGCTTGACGCTGCTG,3.83,3.87
CCGATTAACATCAATTCCCAAGGTGATGTTAATCGGGTCTTGATTCGCTTGACGCTGCTG,2.02,2.13
CCGATTAACATCAGGGTTTTCCATGATGTTAATCGGGTCTTGATTCGCTTGACGCTGCTG,1.68,2.46
CCGATTAACATCACGGAAACCCCTGATGTTAATCGGGTCTTGATTCGCTTGACGCTGCTG,3.87,4.6
CCGATTAACATCACCCGGGAAAATGATGTTAATCGGGTCTTGATTCGCTTGACGCTGCTG,4.34,3.07
CCGATTAACATCAGGATTGCCCCTGATGTTAATCGGGTCTTGATTCGCTTGACGCTGCTG,2.73,3.69
CCGATTAACATCAATCACCCCCATGATGTTAATCGGGTCTTGATTCGCTTGACGCTGCTG,2.78,3.76
CCGATTAACATCAGGAGTCCCCATGATGTTAATCGGGTCTTGATTCGCTTGACGCTGCTG,4.11,4.86
CCGATTAACATCAGGGACGGAAATGATGTTAATCGGGTCTTGATTCGCTTGACGCTGCTG,2.34,2.19

Sequence,binding signal [1] [z-score],binding signal [2] [z-score]
CCGATTAACATCACGGGGGGGACTGATGTTAATCGGGTCTTGATTCGCTTGACGCTGCTG,4.38,4.37
CCGATTAACATCAGATTTTTCCCTGATGTTAATCGGGTCTTGATTCGCTTGACGCTGCTG,6.27,3.71
CCGATTAACATCACGGAAGTCCCTGATGTTAATCGGGTCTTGATTCGCTTGACGCTGCTG,5.32,4.43
CCGATTAACATCAGGGGAAGGGATGATGTTAATCGGGTCTTGATTCGCTTGACGCTGCTG,5.77,3.4
CCGATTAACATCAGGGGGTAACCTGATGTTAATCGGGTCTTGATTCGCTTGACGCTGCTG,3.93,4.28
CCGATTAACATCACGGATTTCCCTGATGTTAATCGGGTCTTGATTCGCTTGACGCTGCTG,5.46,3.76
CCGATTAACATCAGGGTTTTTTATGATGTTAATCGGGTCTTGATTCGCTTGACGCTGCTG,4.61,4.89
CCGATTAACATCACCCATGGGAATGATGTTAATCGGGTCTTGATTCGCTTGACGCTGCTG,1.02,1.43
CCGATTAACATCAGGAACCTCCCTGATGTTAATCGGGTCTTGATTCGCTTGACGCTGCTG,1.05,1.22
CCGATTAACATCATAAAATCCCATGATGTTAATCGGGTCTTGATTCGCTTGACGCTGCTG,2.31,3.45
CCGATTAACATCAGGTAATCCCATGATGTTAATCGGGTCTTGATTCGCTTGACGCTGCTG,2.09,1.44
CCGATTAACATCAGGGGGTAGAATGATGTTAATCGGGTCTTGATTCGCTTGACGCTGCTG,4.04,3.9
CCGATTAACATCAAGGACTTCCCTGATGTTAATCGGGTCTTGATTCGCTTGACGCTGCTG,2.77,2.42
CCGATTAACATCACAGGGAAAAATGATGTTAATCGGGTCTTGATTCGCTTGACGCTGCTG,5.18,3.13
CCGATTAACATCACCCCTCCCCCTGATGTTAATCGGGTCTTGATTCGCTTGACGCTGCTG,4.65,4.06
CCGATTAACATCATTAGGGTATTTGATGTTAATCGGGTCTTGATTCGCTTGACGCTGCTG,4.26,4.5

# Reference: article PMC5700166
